Measurements from ChEMBL document CHEMBL1201862, “PubChem BioAssay data set” (2004).
In all, about 57,000 sequences went through this assay and about 2,900 (5.1%) were called active. Rule as the data show it: active = GI50 up to about 1.1 µM and inactive = higher. Not all results are given here. Measured potencies and affinities stand elsewhere.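 Five concentrations, 48 hours, 96-well plates. GI50: concentration for 50% inhibition of growth.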

system: SNB-19; experiment: NCI tumour cell line growth inhibition, 48 h

**Q.** How did the GI50 turn out when “[Bis(aminomethyl)ethylmethylsilane]tetrachloroplatinum(IV), CHEMBL2146192” was run?
**A.** 5.37 µM

**Q.** Which GI50 does the source give for “[Bis(aminomethyl)tetramethylenesilane]tetrachloropaltinum(IV), CHEMBL2146189” here?
**A.** 12.9 µM

**Q.** With “[Bis(aminomethyl)diethylsilane]tetrachloroplatinum(IV), CHEMBL2146203” as the substance, how does the GI50 read?
**A.** 4.05 µM

**Q.** “[Bis(aminomethyl)tetramethylenesilane]dichloropaltinum(II), CHEMBL2146205” was tested. Which GI50 did it give?
**A.** 47.5 µM

**Q.** How did the GI50 turn out when “mu-(1,7-nanodiamine-N,N')bis-(cis-aminedichloroplatimum (II)), CHEMBL2146215” was run?
**A.** 39.1 µM

**Q.** “[Bis(aminomethyl)pentamethylenesilane]dichloropaltinum(II), CHEMBL2146202” was tested. Which GI50 did it give?
**A.** 2.79 µM

**Q.** Which GI50 does the source give for “[Bis(aminomethyl)dimethylsilane]tetrachloroplatinum(IV), CHEMBL2146190” here?
**A.** 8.77 µM

**Q.** CISPLATIN, CHEMBL11359 was tested. Which GI50 did it give?
**A.** 3.19 µM

**Q.** “[Bis(aminomethyl)pentamethylenesilane]tetrachloropaltinum(IV), CHEMBL2146204” was tested. Which GI50 did it give?
**A.** 8.02 µM

**Q.** Which GI50 does the source give for “cis-Bis[[(trimethylsilyl)methyl]amino]tetrachloroplatinum(IV), CHEMBL2146191” here?
**A.** 12.4 µM

**Q.** Which GI50 does the source give for “[Bis(aminomethyl)dimethylsilane]dichloroplatinum (II), CHEMBL2146201” here?
**A.** 24.4 µM
